Screening data from PubChem BioAssay.
The full list was thinned out, with hits kept by preference.
DT40 TDP1 CPT = DT40-hTDP1 cell growth loss with CPT. chicken DT40 Tdp1-/-;hTDP1 cells + 20 nM CPT, ATP luminescence, 48 h. 420,000 compounds, 12% hits. Potency, µM (series often up to 46.2 µM), most hits filed as inhibitors; further: nearly all actives have a fitted effect of over 55% in size
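Cell growth measured by CellTiter-Glo luminescence after a minimum 48 h, 37 C compound exposure with 20 nM CPT in Tdp1-knockout DT40 cells stably expressing hTDP1, seeded 400/well; qHTS titration format.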
DT40 TDP1 no CPT = qHTS for Inhibitors of human tyrosyl-DNA phosphodiesterase 1 (TDP1): qHTS in cells in absence of CPT; DT40 Tdp1-/- hTDP1 cells, no CPT, ATP luminescence, 48 h; Potency, µM (series often up to 46.2 µM), usual class: inhibitors; 420,000 compounds, 15% hits; further: nearly all actives have a fitted effect of over 55% in size
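Growth kinetics read by CellTiter-Glo luminescence after ≥48 hr at 37 °C. Cells: DT40 Tdp1-/- stably carrying human TDP1, 400 per well, compound exposure in the absence of CPT (DMSO vehicle).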
ALOX12 inh = ALOX12 (human) lipoxygenase inhibition; P18054; purified 12hLO, xylenol orange hydroperoxide absorbance; Potency, µM (doses to about 108 µM), hits mostly inhibitors; 580,000 compounds, 1.1% hits
Target sequence (P18054 whole entry, looked up): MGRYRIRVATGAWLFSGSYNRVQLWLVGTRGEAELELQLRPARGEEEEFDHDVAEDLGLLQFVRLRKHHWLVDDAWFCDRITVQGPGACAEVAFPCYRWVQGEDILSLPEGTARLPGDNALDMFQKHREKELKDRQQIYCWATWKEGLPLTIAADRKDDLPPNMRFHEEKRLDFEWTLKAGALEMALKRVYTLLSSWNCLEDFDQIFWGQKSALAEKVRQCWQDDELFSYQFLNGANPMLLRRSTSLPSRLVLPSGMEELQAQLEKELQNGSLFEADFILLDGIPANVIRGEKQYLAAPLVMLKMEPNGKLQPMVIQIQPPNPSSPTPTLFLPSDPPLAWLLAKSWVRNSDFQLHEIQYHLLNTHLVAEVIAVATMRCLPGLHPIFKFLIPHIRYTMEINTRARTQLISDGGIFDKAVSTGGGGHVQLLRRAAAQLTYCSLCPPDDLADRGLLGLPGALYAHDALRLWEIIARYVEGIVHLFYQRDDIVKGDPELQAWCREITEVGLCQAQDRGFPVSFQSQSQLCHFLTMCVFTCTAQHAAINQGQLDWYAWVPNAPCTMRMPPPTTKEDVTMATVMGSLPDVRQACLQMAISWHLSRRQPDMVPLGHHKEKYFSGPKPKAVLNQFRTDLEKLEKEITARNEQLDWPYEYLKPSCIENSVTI
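Purified human 12hLO (150 nM final) in 25 mM Hepes, 0.01% Triton X-100, pH 7.0 was preincubated 15 min at room temperature with compound. Then 40 uM arachidonic acid was added, 30 min. Hydroperoxide was read by Fe-XO absorbance ratio 573/405 nm.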
HT1080NT lethal = kills 2HG-producing HT-1080-NT fibrosarcoma cells; HT-1080-NT fibrosarcoma viability, CellTiter-Glo ATP luminescence, 48 h; Potency, µM (series often up to 46.1 µM), actives largely listed as cytotoxic; 360,000 compounds, 1.6% hits; AID 686970;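 further: NT is the 2HG producing partner of a matched IDH1 knockdown line; nearly all actives have a fitted effect of over 55% in size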
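HT-1080-NT fibrosarcoma cells (2HG-overproducing), 750 cells/well in RPMI with 5% FBS, dosed after 2 h and incubated 48 h at 37C. CellTiter-Glo luminescence normalized to DMSO and no-cell wells; concentration-response curves fitted and classed.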
IL1B secr inh = blocks inflammasome-driven IL-1 beta release; THP-1 LPS/ATP IL-1B secretion, AlphaLISA, 16 h; active compounds read low; activity change, % at 57.5 µM; 360,000 compounds, 4.7% hits; AID 743279; in the data active means activity change below about -50%; inconclusive means mostly about -30% to -49%
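THP-1 cells pretreated 1 hr with compounds (up to 57.5 uM final), then stimulated with LPS (250 ng/mL final) plus ATP (1.25 mM final); secreted IL-1B measured by AlphaLISA after 16 hr, decreased signal indicating inhibition.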
HT1080 IDH1KD tx = kills HT-1080 cells with IDH1 knockdown | HT-1080 IDH1 knockdown viability, ATP luminescence, 48 h | 360,000 compounds, 2% hits | AID 686971 | Potency, µM (series often up to 46.1 µM), usual class: cytotoxic
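CellTiter-Glo luminescence after 48 h compound exposure at 37 degrees C of IDH1-knockdown HT-1080 cells in 5% FBS RPMI. %Activity scaled between DMSO wells and cell-free media wells, with curves fitted and assigned curve classes.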
Numbers stand for hits; 0 = inactive; ? = inconclusive; - = no result shown; [ ] = remark or other dose. Unless noted, the call rests on the fitted dose curve; in most records, active means well fitted curve in the direction sought with a large enough effect; inconclusive means small, poorly fitted or top-dose-only effect, or another doubt; inactive means no such curve, though single readings can be large; an effect the other way counts as inactive or inconclusive.

SMILES | DT40 TDP1 CPT | DT40 TDP1 no CPT | ALOX12 inh | HT1080NT lethal | IL1B secr inh | HT1080 IDH1KD tx
ClC(=Nc1cccc2ccccc12)N(c1ccccc1)c1ccccc1 | 17.8µM | 11.2µM | - | - | - | -
C/C(=N\Nc1nc(C(C)(C)C)cs1)c1ccccc1 | 23.1µM | 23.1µM | ? | 0 | 0 | 0
COc1ccc(N2CCN(C(c3cccs3)c3nnnn3C3CCCC3)CC2)cc1 (stereo not drawn) | 20.6µM | 16.4µM | 0 | 0 | 0 | 0
O=C(CCCSc1ccc(Cl)cc1)Nc1cc(S(=O)(=O)N2CCOCC2)ccc1O | 18.4µM | 23.1µM | ? | 0 | 0 | 0
CCCC(=O)c1ccc(N2CCCCC2)c(F)c1 | 0 | 0 | 0 | 0 | 0 | 0
CCN(CC)CCn1c2ccccc2c2nc3ccc([N+](=O)[O-])cc3cc21 | 8.2µM | 4.6µM | 0 | 0 | 0 | 0
COc1ccc(-c2nc3cc(NC(=O)c4cc5ccccc5o4)ccc3o2)cc1 | ? | 16µM | 0 | - | - | -
COc1ccccc1C(=O)NC1CC2CCC1C2 (stereo not drawn) | - | - | 0 | - | - | -
OC(c1cc(F)cc(Cl)c1)c1ncc(-c2cccc(C(F)(F)F)c2)[nH]1 (stereo not drawn) | 16µM | 13µM | 0 | ? | 0 | ?
O=C(Nc1cccc(S(=O)(=O)N2CCOCC2)c1)c1cccc(S(=O)(=O)N2CCCC2)c1 | 0 | 0 | 0 | 0 | 0 | 0
COC(=O)[C@@H](NC(=O)N(C1CCCCC1)C1CCCCC1)C(C)C | 11.2µM | 12.6µM | 0 | 0 | 0 | 0
COc1ccc(OC)c(NC(=O)C2CCN(Cc3cnn(-c4ccccc4)c3-n3cccc3)CC2)c1 | 16.4µM | ? | 0 | 0 | 0 | ?
CC(C)(C)OC(=O)C[C@@H]1C/C=C\C[C@H](CC(=O)N(CCO)Cc2ccccc2)C(=O)N2CCC[C@H]2COC1=O | ? | ? | 0 | 0 | 0 | 0
COc1ccc(CC(=O)Nc2cccc(-c3ccc4nncn4n3)c2)cc1OC | ? | 15µM | 0 | 0 | 0 | ?
O=[N+]([O-])c1ccc(C(=S)N2CCN(c3ccc(F)cc3)CC2)cc1 | ? | ? | 50µM | 0 | ? | 0
Cc1ccc(O)c(N=Cc2ccc(C)s2)c1 | 0 | 0 | ? | 0 | 0 | 0
COc1ccccc1N1CCN(c2nc(CNC(=O)C3CC34CCCC4)nc3ccccc23)CC1 (stereo not drawn) | 0[9.04 µM] | 20.6µM | ? | - | - | -
O[C@@H](CNC[C@H](O)[C@H]1CCc2cc(F)ccc2O1)[C@@H]1CCc2cc(F)ccc2O1 | 6.7µM | 4.2µM | 0 | - | - | -
CCOC(=O)c1cc(-c2ccc(C)cc2)n(CCC(=O)NCc2ccccc2)c1C | ? | ? | 0 | - | - | -
COC(=O)c1ccc(Cn2nc(-c3cc(C)ccc3C)ccc2=O)cc1 | 0 | ? | 0 | ? | 0 | 0
CC(=O)Nc1ccc(NC(=S)NC(=O)/C=C/c2ccco2)cc1 | ? | ? | 0 | 0 | 0 | 0
COc1ccc(NC(=O)c2c(NCc3cccs3)sc3c2CCCC3)cc1 | ? | 20.6µM | ? | - | - | -
Cc1ccc(-c2nnc(NCc3nc4ccccc4[nH]3)c3ccccc23)cc1S(=O)(=O)N(C)C | 10µM | 23µM | 0 | 0 | 0 | 0
Cc1ccc(-n2ncc3c(N4CCN(C)CC4)ncnc32)cc1Cl | ? | 21µM | 0 | - | - | -
Cc1nn(Cc2c(F)c(F)c(F)c(F)c2F)c(C)c1NC(=O)c1cccc(COc2ccccc2Cl)c1 | ? | ? | 0 | ? | 0 | 0
SMILES | DT40 TDP1 CPT | DT40 TDP1 no CPT | ALOX12 inh | HT1080NT lethal | IL1B secr inh | HT1080 IDH1KD tx
CCCc1cnc2c(c1SCC(=O)Nc1c(C)cc(C)cc1C)c(=O)n(C)c(=O)n2C | 0 | 0 | ? | - | - | -
NC(=O)c1ccsc1NC(=O)COC(=O)Cc1ccsc1 | ? | ? | 0 | 0 | 0 | 0
COc1cccc(CN(C(=O)c2oc3ccc(Br)cc3c2C)C2CCS(=O)(=O)C2)c1 (stereo not drawn) | 14.6µM | 16.4µM | 0 | - | - | -
CSc1nc(=S)c2[nH]c(=S)[nH]c2[nH]1 | 0 | 0 | 0 | 0 | 0 | 0
Cc1c(OC(C)C(=O)NCc2ccncc2)ccc2c3c(c(=O)oc12)CCC3 (stereo not drawn) | ? | ? | 0 | 0 | 0 | 0
Fc1ccc(C2=CC(c3cccs3)n3nnnc3N2)cc1 (stereo not drawn) | 0 | 0 | 0 | 0 | 0 | 0
O=C(c1c[nH]c(C(=O)C(Cl)(Cl)Cl)c1)c1ccc(F)cc1F | ? | 13µM | ? | 0 | 0 | 0
Cc1cccc(NC(=O)CCc2ncc(-c3ccc(F)cc3)o2)c1 | - | - | 0 | - | - | -
O=C(NCCCCc1ccccc1)Nc1cccc(F)c1 | ? | 23µM | 0 | ? | -99 | ?
COc1cc(CN(C(=O)COc2ccc(C)c(C)c2)c2ccccn2)cc(OC)c1OC | 7.3µM | 8.2µM | 0 | - | - | -
Cc1sc2nc(CSCC(=O)Nc3ccccc3C#N)[nH]c(=O)c2c1C | ? | 16µM | 0 | 0 | 0 | 0
Cc1ccc(C(=O)N2CCCN(S(C)(=O)=O)c3ccccc32)cc1C | - | - | 0 | - | - | -
O=C(CCCn1c(=O)c2sccc2n(Cc2c(F)cccc2Cl)c1=O)NCc1ccccc1 | ? | 16µM | 0 | - | - | -
CCOC(=O)c1cc(-c2ccc(F)cc2)n(CCC(=O)NCCc2ccc(C)cc2)c1C | ? | 21µM | ? | - | - | -
COc1ccc(OC)c(NS(=O)(=O)c2ccc(SC)cc2)c1 | 9.2µM | 16µM | 0 | ? | 0 | ?
O=C(Nc1ccc(C(=O)OC[C@@H]2CCCN3CCCC[C@H]23)cc1)c1cccc(Br)c1 | ? | 18.4µM | 0 | 0 | 0 | 0
CCN1C(=NCc2cc(OC)c(OC)c(OC)c2)N[C@@H](c2cccc(C(F)(F)F)c2)C(C(=O)OC)=C1C | ? | 0 | 0 | 0 | 0 | 0
COc1cccc(N2C(=O)NC(=NC3CCCC3)C23CCN(Cc2ccc(N(C)C)cc2)C3)c1 (stereo not drawn) | - | - | 0[6.33 µM] | - | - | -
COc1ccc(Cc2nc3c4c(C)c(C)n(CC(C)C)c4ncn3n2)cc1OC | - | - | 0 | - | - | -
COc1ccc(/C=N/n2cnnc2)cc1Oc1nc(Cl)ncc1F | 0 | 0 | 0 | 0 | 0 | 0
COc1ccc(CCC(=O)NCCS(=O)(=O)N2CCN(c3ccccc3OC)CC2)cc1 | 21µM | 18µM | 0 | 0 | 0 | 0
